Out of some 410,000 compounds screened, about 5,000 (1.2%) were called active. Entries that show only a call come without a potency. Inconclusive results (about 13%) are left out. Calls come from the whole dose curve; as a rule, active = well fitted inhibition curve with a large enough effect; inconclusive = small, poorly fitted or top-dose-only effect; inactive = no such curve, though single readings can be large or run the other way. Many of the other results were omitted from the sample, so actives are more common in it than they were.
Potency is the fitted concentration of half-maximal effect.

A short description of this assay: qHTS for Inhibitors of TGF-b. Note: nearly all actives have a fitted effect of over 65% in size. The note with it: HepG2 CAGA-GFP TGF-b/SMAD3 reporter, GFP fluorescence, 18 h, TGF-beta stimulated, 500 pg/mL final; series mostly up to 46.1 µM. Summed up: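 Per well, imaged GFP fluorescence of HEPG2 CAGA-GFP cells gives the signal; cells get compound, then TGF-beta (500 pg/mL final), 18 h at 37 degrees C; %Activity versus -TGF-beta and +DMSO controls.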
(Quantitative high-throughput screening tests each substance at several concentrations.)
For the compound `COc1cn(CC(=O)Nc2cccc(C)c2C)c(CN2CCCCC2)cc1=O`, the Potency entry was “inactive”.
In the case of `Cc1cccc(N2CCN(C(=O)c3cnc(N4CCCC4)nc3C)CC2)c1C` it was “inactive”.
In the case of `CCN(C(=O)Cn1cnc2sc(C)c(S(=O)(=O)N3CCN(c4ncccn4)CC3)c2c1=O)c1ccccc1F`, the Potency entry was “inactive”.
Take `CCOC(=O)Nc1ccc2c(c1)N(C(=O)CN1CCN3CCCC3C1)c1ccccc1CC2` (stereo unspecified): the Potency result was “inactive”.
Take `CC1CC(C)CN(C/C=C/c2ccccc2[N+](=O)[O-])C1` (stereo unspecified): the Potency entry is “inactive”.
To `COc1ccccc1NC(=O)c1oc2ccccc2c1NC(=O)C(C)C` belongs “inactive”; to `O=C(c1ccccc1F)N1CCC(c2nc3c(nnn3Cc3cccc(F)c3)c(=O)[nH]2)CC1`, “inactive”; to `CCOC(=O)c1c(S(=O)(=O)N2CCC(C(=O)NCc3ccccc3OC)CC2)c(C)n(C)c1C`, “inactive”.
As to `COC(=O)c1c(C)oc2ccc(N(C(=O)Oc3ccccc3)S(=O)(=O)c3ccccc3)cc12`, the Potency entry was “inactive”.
To `COc1cccc(Nc2nc(N)c([N+](=O)[O-])c(NCc3ccco3)n2)c1` belongs “inactive”.
Regarding `Cc1ccc(N2CC(NC(=O)Cc3cccs3)CC2=O)cc1` (stereo unspecified), the Potency entry is “inactive”.
Turning to `CC(NC(=O)c1cc(Sc2ccc(F)cc2F)nc2ccccc12)c1ccccc1` (stereo unspecified), the Potency entry was “inactive”.
Consider `COC(=O)c1cnn(-c2ccc(C(=O)Nc3ccc(OC(F)(F)F)cc3)cc2)c1N`, for which the Potency result was “inactive”.
With `CCOc1ccc(CCN2C(=S)N([C@@H](CC(C)C)CN3CCC[C@@H]3CN3C(=S)NC[C@@H]3Cc3ccc(O)cc3)C[C@@H]2Cc2ccc(O)cc2)cc1`, the Potency was 11.2 µM (active).
As for `Cc1nc(N2CCOCC2)c2c(C(=O)NCc3cccc(Cl)c3)c(C)oc2n1`, the Potency result was “inactive”.
Turning to `COc1c(Cl)cc(Cl)cc1C(=O)Nc1cccc2cccnc12`, the Potency entry was “inactive”.
To `CSc1ccccc1NC(=O)CCS(=O)(=O)c1nc(-c2cccs2)cc(C(F)(F)F)n1` belongs “inactive”; to `Cc1nn(-c2ccc(F)cc2)c(-n2cccc2)c1C(=O)N1CCN(c2ccccc2)CC1`, “inactive”.
To `CCC(=O)N1CCc2cc(S(=O)(=O)NC(Cc3ccccc3)C(=O)NCc3ccc(C)cc3)ccc21` (stereo unspecified) belongs “inactive”; to `O=C(CSc1nc2nccnc2c(=O)n1CCc1c[nH]c2ccccc12)Nc1ccccc1F`, “inactive”; to `Fc1ccccc1Cc1ccc(Cl)nn1`, “inactive”.
Take `CN(C)c1cccc2ccccc12`: the Potency entry was “inactive”.
In the case of `Cc1ccc2nc(COc3ccccc3NC(=O)Nc3ccc(F)c(Cl)c3)cc(=O)n2c1` it was “inactive”; in that of `COc1cc(NC(=O)c2[nH]cnc2C(N)=O)cc(C(=O)Nc2cccc(C(F)(F)F)c2)c1`, 4.47 µM (active).
For `O=C(NCCN1CCOCC1)c1ccc2c(c1)N(Cc1cccc(Cl)c1)C(=O)c1ccccc1S2(=O)=O`, the Potency entry is “inactive”.
As for `CCOc1ccc(CC(=O)NC2CCN(Cc3ccccc3)CC2)cc1`, the Potency result was “inactive”.
In the case of `Cc1ccc(NC(=O)CSc2nc3c([nH]c4ccccc43)c(=O)n2-c2ccccc2)c(C)c1`, the Potency result is “inactive”.
In the case of `CC1(C)CC(=O)C=C(NCCCNC2CCCCC2)C1` it was “inactive”.
To `O=C(O)c1ccc(Nc2nc(-c3ccccc3)c3cc(Br)ccc3n2)cc1` belongs “inactive”; to `CCOc1ccccc1C(=O)Nc1ccc(S(=O)(=O)N2CCCCC2c2cccnc2)cc1` (stereo unspecified), “inactive”.
On to `Cc1ccc(C(=O)Nc2ccccc2F)cc1S(=O)(=O)N1CCOCC1`, for which the Potency entry was “inactive”.
In the case of `CN(C)c1ccc(/C=N\Nc2ccc([N+](=O)[O-])cc2[N+](=O)[O-])cc1Cl`, the Potency entry was “inactive”.
In the case of `COc1cccc(-c2cc3nc4c(c(N5CCC6(CC5)OCCO6)n3n2)CCCC4)c1` it was 12.6 µM (active); in that of `CCCc1nn2c(=O)cc(COC(=O)c3ccc(NC(=O)C(C)Oc4ccccc4)cc3)nc2s1` (stereo unspecified), “inactive”; in that of `Cc1c(Cl)cccc1NC(=O)C1CCCN(C(=O)c2cnn(-c3ccccc3)c2-n2cccc2)C1` (stereo unspecified), 12.6 µM (active).
Consider `CC[C@@H](C)[C@@H]1CN([C@@H](C)CN2CCC[C@H]2CN2C(N)=NC[C@H]2C(C)C)C(=N)N1CCc1ccc(Cl)c(Cl)c1`, for which the Potency entry is “inactive”.
Consider `Cc1onc(NC(=O)c2ccc([N+](=O)[O-])o2)c1Br`, for which the Potency is 11.2 µM (active).
With `Cc1ccc(Nc2nc(-c3ccc(O)cc3O)cs2)nc1`, the Potency is 12.6 µM (active).
Take `COc1cccc(-c2cc(C(=O)Nc3ccc(C)cc3)[nH]n2)c1`: the Potency result was “inactive”.
In the case of `COc1cccc(CNC(=O)CCC(=O)N2CC3CCCN3c3ccccc32)c1` (stereo unspecified) it was “inactive”; in that of `CCCN(CCC)CCCNC(=O)Cn1cc2c(n1)-c1c(oc(C(=O)N3CCCC3)c1C)CC2`, “inactive”.
With `Cc1ccc(NC(=O)CCNC(=O)c2ccc([N+](=O)[O-])cc2)cc1S(=O)(=O)N1CCOCC1`, the Potency result is “inactive”.
On to `COc1ccc(C2=CC(c3ccccc3Cl)n3nc(-c4ccc(Cl)cc4)nc3N2)cc1` (stereo unspecified), for which the Potency result is “inactive”.
As for `Cc1ccc(C)c(Cn2c(CCCNC(=O)C3CCCCC3)nc3ccccc32)c1`, the Potency entry was “inactive”.
On to `COc1ccc(NS(=O)(=O)c2ccc(N3CCOCC3)c(NC(=O)/C=C/C(=O)O)c2)cc1`, for which the Potency result is “inactive”.
To `O=C1[C@H]2[C@@H](c3ccc(Cl)cc3)N3C(=O)N(c4cccc(F)c4)C(=O)[C@@]3(Cc3ccccc3)[C@H]2C(=O)N1C1CCCCC1` belongs “inactive”; to `COc1ccc(NC(=O)CCNS(=O)(=O)c2ccc3c(c2)CCCC(=O)N3)cc1Cl`, “inactive”; to `Cc1ccc(NC(=O)NNC(=O)c2sccc2-n2cccc2)cc1`, “inactive”.
To `CC(C)(CCl)C(=O)Nc1ccc(Sc2ccc(F)cc2)cc1` belongs “inactive”; to `Cc1cccc(NC(=S)NCc2ccc3[nH]c4c(c3c2)CCCC4)c1`, 25.1 µM (active); to `COc1ccc2c(C(=O)c3ccc(C)cc3)n(CCC(N)=O)[n+]([O-])c2c1`, “inactive”.
In the case of `COc1ccccc1-n1nnnc1SCC(=O)NC(=O)Cc1ccccc1` it was “inactive”; in that of `Cc1cc(Br)cn2c(Cc3ccccc3C(F)(F)F)c(C3CCCCC3)nc12`, “inactive”; in that of `Cc1cccc(CC(=O)Nc2cccc(-c3cn4cccnc4n3)c2)c1`, “inactive”.
Consider `CC(C)Cn1c(N)c(C(=O)NCc2cccs2)c2nc3ccccc3nc21`, for which the Potency is 15.8 µM (active).
In the case of `Cc1csc(NC(=S)Nc2cccc(Cl)c2)n1` it was 8.91 µM (active); in that of `Cc1ccc(S(=O)(=O)/N=S(\C)C(C)C)cc1` (stereo unspecified), “inactive”.
For `Fc1ccc(Nc2nc(SCc3ccccc3Cl)nc3ccccc23)cc1`, the Potency is 17.8 µM (active).
To `CCCn1c(=N)c(C(=O)NCc2ccccc2)cc2c(=O)n3cccc(C)c3nc21` belongs “inactive”.
In the case of `O=C(NCCCN1CCCCC1)c1ccc2c(c1)NC(=O)C(N1CCOCC1)S2` (stereo unspecified) it was “inactive”.
To `C=C(C)C(=O)O[C@H]1C/C(C)=C\C(=O)/C=C(\C)[C@H](O)[C@@H]2OC(=O)C(=C)[C@@H]21` belongs 3.55 µM (active).

The record behind these values is PubChem BioAssay AID588855 (National Center for Advancing Translational Sciences (NCATS), 2011).
